Laboratory results reported in PubChem BioAssay (NCI).
Compounds without any hit were thinned out: in the full panel of roughly 83,000, 20% have a hit.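 In brief: 96-well plates, 48 h treatment, single concentration, percent growth endpoint.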 Unmarked numbers belong to inactive results. Active and inactive are the calls of the source. Rule for the calls: active = growth percent below 10; inactive = the rest.

Key:
Assay in all cases: NCI-60 one-dose screen, 48 h (100 = growth as untreated, 0 = no growth, -100 = all killed)
Details in all cases: 10 µM unless noted
SR leukemia = tested on: SR leukemia
RPMI-8226 leukemia = tested on: RPMI-8226 leukemia
OVCAR-8 ovarian = tested on: OVCAR-8 ovarian
OVCAR-5 ovarian = tested on: OVCAR-5 ovarian
OVCAR-4 ovarian = tested on: OVCAR-4 ovarian
SK-OV-3 ovarian = tested on: SK-OV-3 ovarian
IGROV1 ovarian = tested on: IGROV1 ovarian
OVCAR-3 ovarian = tested on: OVCAR-3 ovarian
HS 578T breast = tested on: HS 578T breast
NCI/ADR-RES ovarian = tested on: NCI/ADR-RES ovarian
T-47D breast = tested on: T-47D breast
BT-549 breast = tested on: BT-549 breast
MDA-MB-435 melanoma = tested on: MDA-MB-435 melanoma
SW-620 colon = tested on: SW-620 colon
MCF7 breast = tested on: MCF7 breast
HCT-116 colon = tested on: HCT-116 colon
HCC-2998 colon = tested on: HCC-2998 colon
KM12 colon = tested on: KM12 colon

Row | SMILES | growth (SR leukemia) | growth (RPMI-8226 leukemia) | growth (OVCAR-8 ovarian) | growth (OVCAR-5 ovarian) | growth (OVCAR-4 ovarian) | growth (SK-OV-3 ovarian) | growth (IGROV1 ovarian) | growth (OVCAR-3 ovarian) | growth (HS 578T breast) | growth (NCI/ADR-RES ovarian) | growth (T-47D breast) | growth (BT-549 breast) | growth (MDA-MB-435 melanoma) | growth (SW-620 colon) | growth (MCF7 breast) | growth (HCT-116 colon) | growth (HCC-2998 colon) | growth (KM12 colon)
1 | CCN1CCN(C(=O)[C@]23CCC(C)(C)C[C@H]2C2=CC[C@@H]4[C@@]5(C)CC/C(=N/O)C(C)(C)[C@@H]5CC[C@@]4(C)[C@]2(C)CC3)CC1 | 0.702% (active) | 16.6% | 56.9% | 78.1% | -20.5% (active) | 105% | 68% | 53.5% | 84.2% | 60.1% | 36.6% | 87.2% | 66.1% | 22.4% | 37.5% | 19% | 90.4% | 72.1%
2 | Cc1cc(N2CCOCC2)nc(N(CCCNc2ccnc3cc(Cl)ccc23)Cc2ccco2)n1 | -11.4% (active) | 19.4% | 46.3% | 38.9% | 50.4% | 50.1% | 10.9% | 2.02% (active) | 69.5% | 12.1% | 35.3% | 37.8% | -20.1% (active) | 21.4% | 15.5% | 7.37% (active) | 87.9% | 33.3%
3 | COc1ccc(O)c(-c2cc(-c3ccc(Cl)cc3)c(C#N)c(=O)[nH]2)c1 | 33.5% | 62.3% | 68.3% | 106% | 74.4% | 82.8% | 78.5% | 73.4% | 58.7% | 62.5% | 57.3% | 9.41% (active) | 5.98% (active) | 74.7% | 46.6% | 73.4% | 70.6% | 57.6%
4 | O=C1c2cccc3cccc(c23)C(=O)N1CC#Cc1ccc2c3c(cccc13)C(=O)N(CCO)C2=O | 71.4% | 74.5% | 86.5% | 105% | 92.7% | 92.4% | 48.5% | 87% | 83.3% | 91.7% | 98.2% | 86.4% | 92.7% | 92.2% | 106% | 78.4% | 106% | 101%
5 | COc1cc(NC(C)CN(CC(C)C)C(C)C)c2ncccc2c1 (stereo not given) | 90.2% | 102% | 90.1% | 109% | 40.2% | 101% | 110% | 92.9% | 115% | 93.3% | 31% | 108% | 114% | 92.9% | 43% | 88.6% | 103% | 93.2%
6 | COc1cccc(-c2nn(-c3ccccc3)cc2-c2ccnc(NCCCO)c2)c1 | 5.71% (active) | 28.3% | 46% | 92% | 55.1% | 45% | 58.8% | 25.9% | 35.7% | 7.32% (active) | 26.7% | 55.2% | -15.5% (active) | 21.3% | 29.5% | 22.9% | 65.5% | 34.1%
7 | CC1(C)NC2=C(C(Nc3cccnc3)N1)C(c1ccc([N+](=O)[O-])cc1)C(C(=O)c1ccc(N=[N+]=[N-])cc1)O2 (stereo not given) | 102% | 115% | 101% | 97.6% | 117% | 108% | 104% | 110% | 102% | 109% | 102% | 99.7% | 105% | 104% | 97.5% | 104% | 110% | 105%
8 | COc1ccc2c(c1)c(-c1nc(-c3cn(C)c4ncccc34)cs1)cn2CCN | 27.4% | 75.8% | 71.1% | 78.1% | 41.1% | 94.9% | 41.8% | 88.8% | 85.6% | 88.1% | -0.878% (active) | 96.9% | 95.4% | 62.3% | 16.6% | 80.5% | 55% | 45%
9 | Cc1cc(C=O)c(C)c2c1[nH]c1ccccc12 | 85.5% | 93.9% | 93% | 62.4% | 87.8% | 106% | 97.6% | 108% | 107% | 94.2% | 101% | 89% | 116% | 101% | 85.4% | 90.5% | 106% | 108%
10 | C=C1C(=O)O[C@H]2[C@H]1CC/C(COC(=O)NCc1cc3ccccc3[nH]1)=C\CC[C@@]1(C)O[C@@H]21 | -2.88% (active) | -32.8% (active) | 6.1% (active) | 26.2% | -0.221% (active) | 86.7% | -20.5% (active) | -54.4% (active) | 79.3% | 71.4% | -43.1% (active) | -24.2% (active) | 2.87% (active) | -37.8% (active) | 0.667% (active) | -81.9% (active) | 98.3% | 81%
11 | N#Cc1c(-c2ccco2)nc2c(c(-c3ccccc3)nn2-c2ccccc2)c1-c1ccc(O)cc1 | 19.7% | 55.3% | 55.2% | 93.4% | 77.7% | 46.4% | 84.2% | 86% | 53.8% | 76.4% | 18.5% | 64.7% | 62.1% | 48% | 47.3% | 36.9% | 91.5% | 43%
12 | Cc1cc(C)c(NC(=O)c2sc3nc4c(cc3c2N)CCCC4)c(C)c1 | 7.8% (active) | 55.2% | 62.3% | 90.8% | 60.9% | 51.3% | 62.5% | 18.1% | 46.2% | 18.4% | 36.2% | 56.4% | -13.6% (active) | 30.5% | 23.7% | 29.9% | 87.6% | 34.9%
13 | COC(=O)CCCCCn1c2ccccc2c2c3c(c4c5ccccc5[nH]c4c21)C(=O)N(O)C3=O | 11.3% | 22.4% | 31.2% | 86.6% | 57.5% | 70.2% | 19.5% | 33.2% | 84.5% | 23.1% | 21.6% | 59% | 71.2% | 48.7% | 13.1% | 28.4% | 55.4% | 46.5%
14 | Cc1ccsc1-c1ccc2c(c1)COC2(CCCN(C)C)c1ccc(F)cc1 (stereo not given) | -4.74% (active) | 19% | 71.9% | 72.1% | 54.4% | 79.1% | 26.6% | 67.2% | 49% | 72.4% | 48.7% | 81.9% | 17.1% | 54.3% | 22.7% | 23.3% | -48.4% (active) | 42.6%
15 | C=C(C)[C@@H]1CC[C@]2(C)[C@H](CC=C3[C@@H]4CC(C)(C)CC[C@]4(C=O)CC[C@]32C)[C@@]1(C)CCCN | -31.5% (active) | 14.2% | 77.8% | 91.8% | 85.7% | 94.2% | 88.4% | 80.1% | 96% | 87.2% | 79.1% | 87.3% | 95.1% | 29.5% | 39% | 22.9% | 40.1% | 77.3%
